About 1,200 (3.2%) of roughly 38,000 compounds showed an effect of 50% or more. The median lay at about -58%. Many of the other results were omitted from the sample, so strong results are more common in it than they were.
Tested on: Plasmodium falciparum
Assay: Calibr Malaria Delayed Death Assay SOP
Type: functional, organism-based
Parameters: scale not given: in the data most compounds retested in dose-response had high values
Details: concentration 4.99e-06 (unit not given; other assays of the set use mol/L)

First: CCn1ccnc1CNCc1ccc(C)cc1OC(C)(C)C
Second: COc1ccccc1C(C)(C)NCc1ccc(C)o1
The “Percent Effect” value of the first is lower: 21.04% for the first, 77.27% for the second.

Going from `Cn1cc(CN2CC[C@@H]3[C@H]2CCC(=O)N3c2ccccc2)cn1.O=C(O)C(F)(F)F` to `O=C(NCc1cccs1)[C@H]1CC[C@@H]2[C@@H](CCN2Cc2ccoc2)O1.O=C(O)C(F)(F)F`, the “Percent Effect” value rises from -62.18% to 4.133%.

Compared with `Cn1cnc2nc3n(c2c1=O)CCC3`, `CN(Cc1ccc(N(C)C)cc1)C(=O)NCc1nnc2n1CCC2` is higher in “Percent Effect” value: -114.6% for the first, -107.1% for the second.

Compared with `COc1ccc2nnc(CCC(=O)Nc3nc4c(s3)CCC4)n2n1`, `CCc1nnc2n1CCN(Cc1nc3c(F)cccc3[nH]1)C2` is lower in “Percent Effect” value: -9.679% for the first, -34.12% for the second.

Compared with `CCN1CCC(CNc2nccc(C)n2)(N(C)C)CC1`, `Cc1nc(CN2CCCC(N(C)Cc3cnn(C)c3)C2)no1` (configuration not stated) is higher in “Percent Effect” value: -52.36% for the first, -49.27% for the second.

First: Fc1ccc(CN2CCCC3(COCCN(Cc4c[nH]nn4)C3)C2)cc1.O=C(O)C(F)(F)F.O=C(O)C(F)(F)F (configuration not stated)
Second: O=C(O)C(F)(F)F.O=C(O)C(F)(F)F.c1cc(CN2CCCC3(COCCN(Cc4c[nH]nn4)C3)C2)cs1 (configuration not stated)
The “Percent Effect” value of the first is higher: 61.69% for the first, 27.82% for the second.

Going from `Cn1cc(CN2CCCC3(COCCN(Cc4c[nH]nn4)C3)C2)cn1.O=C(O)C(F)(F)F.O=C(O)C(F)(F)F` (configuration not stated) to `O=C(C[C@@H]1COC[C@H]2CN(Cc3ccccc3)C[C@@H]12)N1CCCC1.O=C(O)C(F)(F)F`, the “Percent Effect” value rises from -58.09% to -13.07%.

Going from `CO[C@@H]1CC[C@H]2[C@H]1OCCN2C(=O)C1CCOCC1` to `Cc1ccc(C(=O)N2CCO[C@H]3[C@H](OCC4CCOCC4)CC[C@@H]32)o1`, the “Percent Effect” value rises from -57.64% to -19.31%.

First: NS(=O)(=O)c1cnn(CCC(=O)N(C2CCCCC2)C2CC2)c1
Second: CS(=O)(=O)NC[C@]12COC[C@H]1CN(C(=O)CC1CCCC1)C2
The “Percent Effect” value of the first is higher: -77.61% for the first, -153.3% for the second.

Going from `CC(C)(C(=O)NCC(=O)N1CCCC1)c1ccccc1F` to `Cn1cc(C(=O)CC2CCCN2C(=O)c2c[nH]c3ccccc23)cn1` (configuration not stated), the “Percent Effect” value rises from -11.95% to 4.786%.

First: COC(=O)CCC(=O)N1CCC2(CN(Cc3cccc(Cl)c3)C2)C1
Second: COCCC(=O)N1CCC2(CN(Cc3cccc(Cl)c3)C2)C1
The “Percent Effect” value of the first is higher: -43.68% for the first, -141.8% for the second.

First: Cc1cccc2nc(CN3CCCC(C)C3)cc(=O)n12 (configuration not stated)
Second: CC(=O)N(c1ccc(C)cc1)c1nc(CN2CCCC(C)C2)cs1 (configuration not stated)
The “Percent Effect” value of the first is lower: -16.65% for the first, 82.35% for the second.

Going from `CC(=O)N(C)c1nc(CN2CCCC2Cn2cncn2)cs1` (configuration not stated) to `CC(=O)N(C)c1nc(CN2CCCCC2Cn2cncn2)cs1` (configuration not stated), the “Percent Effect” value falls from -120.1% to -131.1%.

Compared with `CC(=O)N(c1ccc(F)cc1)c1nc(CN2CCCC2C(C)C)cs1` (configuration not stated), `CC(=O)N(c1ccc(C)cc1)c1nc(CN2CCCCC2C)cs1` (configuration not stated) is lower in “Percent Effect” value: 89.73% for the first, 61.62% for the second.

Going from `CC1CCCN(Cc2ccc(CNC(=O)NCc3ccon3)cc2)C1` (configuration not stated) to `Cc1nc(CN2CCCC(NCc3cccc4ccccc34)C2)no1` (configuration not stated), the “Percent Effect” value rises from -178.1% to 57.02%.

Compared with `CC(=O)N(C)c1nc(CN2CCCC2c2cnn(C)c2)cs1` (configuration not stated), `CCN(C(C)=O)c1nc(CN2CCCCC2Cn2cncn2)cs1` (configuration not stated) is higher in “Percent Effect” value: -87.18% for the first, 7.085% for the second.

Going from `O=C(O)C(F)(F)F.c1cnc(N2CC[C@@H](OCC3CC3)[C@@H]2Cc2cccnc2)nc1` to `O=C(C1CCOCC1)N1C[C@H]2CCC[C@@]2(COc2cccnc2)C1.O=C(O)C(F)(F)F`, the “Percent Effect” value rises from -48.06% to -16.46%.

Going from `CCC(CO)N(C/C(C)=C/c1ccco1)Cc1ccco1` (configuration not stated) to `COc1ccccc1C(C)(C)NCc1ccco1`, the “Percent Effect” value rises from -44.13% to 64.69%.

First: Cn1nnc(NCc2ccc(OCc3ccc(Cl)cc3)cc2)n1
Second: Cc1nc(CN2CCCC(NCc3ccc4ccccc4c3)C2)no1 (configuration not stated)
The “Percent Effect” value of the first is lower: -71.17% for the first, -12.45% for the second.

Going from `Cc1nc2oc(C(=O)N3CCOCC3)c(N)c2c2c1CCCC2` to `COc1cc(C2CC(=O)Nc3c2nc2n3CCCC2)cc(OC)c1O` (configuration not stated), the “Percent Effect” value rises from -269.1% to -209%.

Compared with `CC(C)(C)c1cc2ncn(CCCN3CCCCC3CO)c(=O)c2s1` (configuration not stated), `Cc1noc2ncc(S(=O)(=O)N3CCCC(C)(C)CC3)cc12` is lower in “Percent Effect” value: -23.08% for the first, -55% for the second.

Going from `O=C(NCC1CC1)C1CCC2(CCN(C(=O)c3ccccn3)CC2)O1.O=C(O)C(F)(F)F` (configuration not stated) to `Cc1ncnc2c1CCN(CC(=O)N(C)C)CC2.O=C(O)C(F)(F)F`, the “Percent Effect” value rises from -137.4% to -30.27%.

Compared with `O=C(NCC(O)CO)Nc1cc(Br)ccc1F` (configuration not stated), `COc1ccccc1C(O)Cn1cc(C(=O)NCc2ccco2)nn1` (configuration not stated) is higher in “Percent Effect” value: -140% for the first, -49.33% for the second.

Compared with `O=C(NCc1cccnc1N1CCc2ccccc2C1)c1cc(=O)[nH][nH]1`, `CCOc1ncccc1CNS(=O)(=O)c1ccc2c(c1)CCO2` is higher in “Percent Effect” value: -96.6% for the first, -29.02% for the second.

First: Cc1nc(CN2CCCC(NCc3nc4ccccc4s3)C2)no1 (configuration not stated)
Second: Cc1nc(CN2CCCC(NCCc3ccccc3Cl)C2)no1 (configuration not stated)
The “Percent Effect” value of the first is lower: -31.98% for the first, 81.78% for the second.

Going from `Cc1cc(CN(C)C2CCCN(Cc3noc(C)n3)C2)no1` (configuration not stated) to `Cc1nc(CN2CCCC(N(C)Cc3c(C)noc3C)C2)no1` (configuration not stated), the “Percent Effect” value rises from -96.62% to 57.32%.

Compared with `COc1ccccc1OCCNC1CCCN(Cc2noc(C)n2)C1` (configuration not stated), `Cc1nc(CN2CCCC(NCCOc3ccccc3)C2)no1` (configuration not stated) is lower in “Percent Effect” value: 19.3% for the first, -60.44% for the second.

First: Cc1nnc([C@@]23CCO[C@@H]2CCN(Cc2cccc4ccccc24)C3)o1
Second: CCc1nc(CN2CCCC(N(C)Cc3nc(C)c(C)o3)C2)no1 (configuration not stated)
The “Percent Effect” value of the first is lower: -36.67% for the first, -5.85% for the second.

Compared with `CCN(CC)c1ccc(-c2ccc(C)c(S(N)(=O)=O)c2)nn1`, `COC(=O)c1ccc(CNC(C)(C)c2ccccc2OC)o1` is higher in “Percent Effect” value: -97.64% for the first, -1.138% for the second.

Compared with `CC(CN1CC[C@@H]2CCCC[C@@H]2C1)n1cnc2ccccc21` (some centres not stated), `O=C(C1=COCCO1)N1CC(Oc2nc3c(Cl)cccc3s2)C1` is lower in “Percent Effect” value: -12.48% for the first, -117.3% for the second.

Compared with `Cc1ccc(CNC(C)(C)c2noc(C(C)(C)C)n2)o1`, `CNc1c(NCc2ccco2)c(=O)c1=O` is higher in “Percent Effect” value: -93.54% for the first, -69.06% for the second.

— ChEMBL document CHEMBL3988442, “University of Dundee, Small-Polar-MMV Screening Library” (2021)
